# An excerpt weighted towards active compounds, which were near 28% of everything screened.
# CYP2C19 act – cytochrome P450 2C19 (human) activation; P33261; recombinant CYP2C19, luciferin-H EGE luminescence; hits give high values; 0 = fully inhibited enzyme, 1 = untreated enzyme; activation factor at 5 µM; 96,000 tested, under 10 active;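 active = activation factor of at least 2 at 5 µM in the primary screen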;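 note: 0 = wells with 2.5 mM tranylcypromine and 1 = vehicle-only wells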
# Target sequence (P33261 whole entry, looked up): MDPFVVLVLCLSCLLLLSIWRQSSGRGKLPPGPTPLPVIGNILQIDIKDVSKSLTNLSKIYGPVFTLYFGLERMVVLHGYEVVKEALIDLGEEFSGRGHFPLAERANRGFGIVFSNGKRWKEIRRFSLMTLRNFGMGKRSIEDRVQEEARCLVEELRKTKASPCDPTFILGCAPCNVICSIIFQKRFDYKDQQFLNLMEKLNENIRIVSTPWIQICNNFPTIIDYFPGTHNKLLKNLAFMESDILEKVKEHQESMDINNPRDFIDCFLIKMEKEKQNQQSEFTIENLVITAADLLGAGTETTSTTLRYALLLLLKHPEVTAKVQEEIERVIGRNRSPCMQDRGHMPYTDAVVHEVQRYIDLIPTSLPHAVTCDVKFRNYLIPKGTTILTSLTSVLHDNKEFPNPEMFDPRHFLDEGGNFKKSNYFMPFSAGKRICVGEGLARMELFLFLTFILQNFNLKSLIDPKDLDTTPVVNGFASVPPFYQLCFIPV
# CYP2C9 inhib – blocks human cytochrome P450 2C9; P11712; CYP2C9 Supersomes, luciferin-H conversion, luminescence; inhibition, % at 5 µM; hit rate 20% among 96,000; AID 777;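 active = blocking of liver enzyme CYP2C9 beyond about 50% at 5 µM, limit read from the data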
# CYP2C9 act – activators of human CYP2C9 | hit rate 1.4% among 96,000 | P11712 | activation factor at 5 µM | recombinant CYP2C9, luciferin-H conversion, luminescence; hits give high values; factor 1 = untreated enzyme, 0 = blocked;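 active = activation factor of 2 or more for CYP2C9 at a 5 µM dose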;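 note: 0 = sulfaphenazole-blocked wells and 1 = vehicle-only wells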
# Mac1 fbg enh – increases human CD11b/CD18 adhesion to fibrinogen. K562 CD11b/CD18 adhesion to fibrinogen, ATPlite luminescence. AID 1499. P05107+P11215. hit rate 0.07% among 93,000. activation, % at 10 µM;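 active = 10 µM primary screen giving 50% or more activity, confirmed by 40% or more on retest at that dose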
# CYP2C19 inhib – human CYP2C19 inhibition; CYP2C19 Supersomes, luciferin-H EGE luminescence, 30 min; inhibition, % at 5 µM; hit rate 21% among 96,000;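 active = CYP2C19 inhibition above a set limit at 5 µM in the primary screen, cut at about 50% in these data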;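 note: plate controls were negative control wells for no effect and 2.5 mM tranylcypromine positive control for full effect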
# Mac1 fbg inh – CD11b/CD18-fibrinogen binding inhibition; inhibition, % at 10 µM; AID 1497; P05107+P11215; K562 CD11b/CD18 adhesion to fibrinogen, ATPlite luminescence; Mn2+ added to activate the integrin; hit rate 0.54% among 93,000;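 active = primary inhibition of 50% or more at 10 µM, then 40% or more on retest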
# Numbers without * were called inactive; · = no result shown.
SMILES,CYP2C19 act,CYP2C9 inhib,CYP2C9 act,Mac1 fbg enh,CYP2C19 inhib,Mac1 fbg inh
CC1CCCC(C)N1CCNC(=O)CCn1nc(-c2ccccc2)ccc1=O (stereo unspecified),1.2,-5,1,3,-16,7
Cc1ccc(C)c(N2CCN(c3nc4ccccc4c(=O)n3Cc3ccccc3)CC2)c1,0.8,21,0.8,-4,19,-6
CCn1nnnc1SCC(=O)c1ccc2c(c1)OCCO2,0.7,20,0.8,·,34,·
Cc1ccc(S(=O)(=O)/C(C#N)=C/c2c(N3CCN(C)CC3)nc3c(C)cccn3c2=O)cc1,0.9,85*,0.2,1,9,-17
O=C(CCn1cccc1)Nc1cccc(F)c1,0.5,7,0.9,-2,50*,-1
COc1ccc2c(COC(=O)CNC(=O)C34CC5CC(CC(C5)C3)C4)cc(=O)oc2c1,·,·,·,0,·,-15
O=c1[nH]c2ccccc2nc1C(Cl)c1ccccc1 (stereo unspecified),0.7,-12,1.1,-4,27,1
Cc1ccc(CNC(=O)C23CN(Cc4ccccc4)CC2C(c2ccc([N+](=O)[O-])cc2)=NO3)o1 (stereo unspecified),0.7,54*,0.5,1,35,-7
COc1cc(SC)ccc1C(=O)Nc1ccccc1C#N,0.8,35,0.7,71,15,-7
Cc1c(NS(=O)(=O)c2ccccc2)c(=O)n(-c2ccccc2)n1C,0.5,22,0.8,0,53*,1
COc1nc(OC)nc(N2CCC(C(=O)NCc3cccs3)CC2)n1,0.8,-45,1.4,-2,24,-8
COC(=O)NCCOC(=O)N(O)c1ccc(Br)cc1,0.3,2,1,8,68*,3
CC(C)Oc1cccc(-c2cc(C(=O)N3CCN(S(C)(=O)=O)CC3)c3ccccc3n2)c1,1.1,12,0.9,-2,-5,6
O=C(CSc1nnc(-c2c[nH]c3ccccc23)o1)N1CCCCC1,0.6,7,0.9,0,41,-8
Cc1cccc(OCC(=O)O/N=C(\N)Cc2ccc(Cl)cc2)c1,1,-7,1.1,0,1,-6
CC(C)OCCCNS(=O)(=O)c1ccc2ccccc2c1,0.6,-237,3.4*,-3,39,4
O=C(CCCN1C(=O)c2ccccc2C1=O)OC1CSCC1NC(=O)c1ccccc1 (stereo unspecified),0.3,3,1,-2,70*,-5
CCOc1cc(C(=S)N2CCCCC2)ccc1OCC(=O)NCc1ccccc1,0.4,83*,0.2,-4,58*,9
COc1cc(C(=O)NCc2ccc(C)cc2)ccc1OCc1c(C)noc1C,0.8,43,0.6,-5,24,5
O=C(/C=C/Nc1cccc(O)c1)c1ccccc1,0.6,-5,1.1,-2,37,69*
CCOC(=O)c1ccc(S(=O)(=O)Nc2ccc3cn[nH]c3c2)cc1,0.8,94*,0.1,·,16,·
CCc1ccccc1NC(=O)CSC1=C(C#N)C(c2ccc3c(c2)OCO3)C2=C(CCCC2=O)N1 (stereo unspecified),0.5,80*,0.2,0,51*,2
CCCCCn1c(N)c(-c2nc3ccccc3s2)c2c([N+](=O)[O-])nn(CC)c(=O)c21,1,72*,0.3,-8,-2,90
CCOc1ccccc1N(CC(=O)Nc1ccc(S(=O)(=O)N2CCOCC2)cc1)S(=O)(=O)c1ccccc1,1,-2,1,·,-2,·
O=C(NCCCn1ccnc1)NC(C(F)(F)F)C(F)(F)F,0.2,68*,0.3,3,80*,-2
SMILES,CYP2C19 act,CYP2C9 inhib,CYP2C9 act,Mac1 fbg enh,CYP2C19 inhib,Mac1 fbg inh
O=C(NC1CCCCCC1)c1cccc(N2CCCC2=O)c1,0.4,37,0.6,-3,57*,-8
COc1ccc(NC(=S)NNC(=O)c2ccccc2OC(F)F)cc1,0.7,54*,0.5,-1,31,6
COc1ccccc1-c1c(C)nn2c(N3CCN(Cc4ccccc4)CC3)cc(C)nc12,0.4,52*,0.5,-2,57*,0
O=C(NCCCn1ccnc1)c1cc(C2CC2)on1,0.1,59*,0.4,-1,85*,-6
COc1cccc(NC(=O)C2CC(=O)N(C)C(=Nc3cccc(F)c3)S2)c1 (stereo unspecified),0.8,45,0.5,0,19,-22
CCCCCn1c(=O)[nH]c2cc(C(=O)NCc3ccco3)ccc2c1=O,0.8,34,0.7,-4,22,-5
CCOC(=O)C1CCN(S(=O)(=O)c2ccc(Cl)cc2OC)CC1,0.2,-43,1.4,0,84*,-7
